Rows were chosen to be rich in hits. Some 1.3% of all compounds tested hit in one or more screens of this group.
SARS 3CLpro inh – SARS-CoV 3CLpro protease inhibition | recombinant SARS-CoV 3CLpro, quenched FRET peptide cleavage | P0C6X7 | actives 0.14% (n = 290,000) | inhibition, % at 6 µM; in the data active = inhibition above about 12%
Sa ugtP lethal – kills S. aureus RN4220 lacking UgtP. AID 1259309. actives 0.54% (n = 330,000). growth inhibition, % (concentration not given with the values). S. aureus RN4220 ugtP deletion, OD600 growth, 16 h; in the data active = growth inhibition above about 68%;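 note: plate controls were untreated wells for no effect and antibiotic for full effect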
Mtb betalactam – beta-lactam sensitization of Mtb H37Rv | M. tuberculosis H37Rv growth with meropenem, percent inhibition | inhibition, % at 25 µM | actives 0.27% (n = 330,000) | AID 434955; call rule not given here;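 note: growth measured after seven days incubation then overnight dye step; 0% = bacteria only wells and 100% = bacteria with antibiotic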
RN4220 kill – kills Staphylococcus aureus RN4220. S. aureus RN4220 growth, OD600, 16 h. inhibition, % (concentration not given with the values). actives 0.33% (n = 330,000). AID 1259311; in the data active = inhibition above about 85%;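 note: plate controls were untreated cells for no effect and reference antibiotic for full effect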
MazEF act – MazEF (E. coli) toxin RNase activation. actives 0.32% (n = 350,000). activation, % at 20 µM. AID 504720. FAM/BHQ RNA-DNA oligo cleavage fluorescence, 5 h; in the data active = activation above about 50%
Target sequence (P0AE70 whole entry, looked up): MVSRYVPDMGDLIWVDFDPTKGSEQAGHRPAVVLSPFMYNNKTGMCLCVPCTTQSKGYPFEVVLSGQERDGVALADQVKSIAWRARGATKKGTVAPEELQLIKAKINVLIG
CCHFV vOTU inh – blocks the CCHF virus ovarian tumor domain protease | CCHFV vOTU protease, Pep-AMC fluorescence | inhibition, % at 11.5 µM | actives 0.55% (n = 370,000); in the data active = inhibition above about 30%; note: 0% = vehicle wells with enzyme and 100% = no enzyme wells
* = called active by the depositor; / = no result given.

SMILES	SARS 3CLpro inh	Sa ugtP lethal	Mtb betalactam	RN4220 kill	MazEF act	CCHFV vOTU inh
CCOC(=O)CC1c2ccccc2S(=O)(=O)N1Cc1ccc(Cl)cc1 (configuration not stated)	/	-10	/	4	/	/
C(=Cc1c[nH]c2ccccc12)c1nccc2ccccc12	/	-22	/	-5	113*	-14
CCn1c(O)c(/C=N/N=C/c2ccccc2)c2ccc(C3=NNC(=O)CC3)cc21	-3	/	5	/	747*	1
Cc1cccc(N2C(=O)c3cccc4c(N5CCCCC5)c([N+](=O)[O-])cc(c34)C2=O)c1C	-1	/	8	/	9	9
CCOc1cc(C=NNC(=O)c2cccnc2)ccc1OCC(N)=O	/	0	/	1	/	/
O=[N+]([O-])c1c(Nc2ccccc2O)cc(Cl)c2nonc12	4	87	10	98*	15	13
CC1Cc2ccccc2N1C(=O)C1CCCN(S(=O)(=O)c2cccc3nsnc23)C1 (configuration not stated)	12*	4	2	1	-4	-6
CCCn1c(=O)c(C(=O)NCc2ccccc2)c(O)c2ccccc21	4	/	-11	/	-1	-16
CCOc1ccc(N2C(=O)NC(=O)C(=Cc3ccc(N4CCCCC4)o3)C2=O)cc1	/	2	/	3	/	/
O=C(NN=Cc1ccc([N+](=O)[O-])o1)C1COc2ccccc2O1 (configuration not stated)	/	38	/	24	/	/
Cc1ccc(-n2nnnc2-c2ccccc2)cc1	0	1	5	1	-2	4
CN(C)CCn1nnnc1SCC1=C(C(=O)O)N2C(=O)C(NC(=O)Cc3csc(N)n3)C2SC1 (configuration not stated)	/	100*	/	100*	/	/
COCc1cc(Sc2cccc(Cl)c2Cl)nc(-c2ccccc2)n1	-6	91*	-7	-11	-16	1
O=C(NC(=S)Nc1ccccc1N1CCCCC1)c1cccs1	1	-22	45	-7	-9	2
O=S1(=O)C=C(Sc2nc3cc(Cl)ccc3o2)c2ccccc21	-1	91*	100	42	20	/
COc1ccc(CCN(C(=S)Nc2ccccc2)C2CC(=O)N(c3ccccc3)C2=O)cc1 (configuration not stated)	2	-22	0	-3	1	1
CC(=O)NC1C(=O)N(CCN2CCOCC2)c2ccc(C)cc21 (configuration not stated)	54*	-7	-7	0	7	/
Nc1c(C(=O)Nc2nccs2)sc2nc(-c3cccs3)cc(C(F)(F)F)c12	0	14	-5	22	115*	-36
COC(C(=O)NN=C(C)CC(=O)Nc1ccc(Cl)cc1C)c1ccccc1 (configuration not stated)	/	8	/	2	/	/
CC(C)Cn1c(=O)c(C(=O)Nc2ccccc2S(N)(=O)=O)c(O)c2ccccc21	-8	62	10	82	-4	18
CCSc1nc(-c2ccccc2)nc2c1CCCC2	1	88*	4	4	11	3
Cc1ccc(C(C)C)c(OCc2ccc(C(=O)NN=Cc3ccc(C(=O)O)cc3)cc2)c1	/	26	/	8	/	/
CCOC(=O)Cc1csc(NC(=O)c2c(O)c3ccccc3n(CC(C)C)c2=O)n1	5	98*	100	97*	-2	-2
CC(=O)N1CCc2c(sc(NC(=O)c3ccc([N+](=O)[O-])o3)c2C(N)=O)C1	/	/	/	/	0	47*
O=C1Nc2ccccc2/C1=C\C(=O)c1ccccc1	6	98*	99	98*	7	2
SMILES	SARS 3CLpro inh	Sa ugtP lethal	Mtb betalactam	RN4220 kill	MazEF act	CCHFV vOTU inh
N#Cc1ccc(CSc2ncnc3c2cnn3Cc2ccccc2)cc1	-8	42	10	-8	-9	1
Cc1nc2ccccc2c(=O)n1N=Cc1ccccn1	/	4	/	4	/	/
CC(Oc1cc(Cl)ccc1Cl)C(=O)NN=Cc1ccnn1C (configuration not stated)	/	2	/	10	/	/
CCOC(=O)c1c(N=Cc2cc([N+](=O)[O-])ccc2O)sc(C)c1C	/	-9	/	15	/	/
C(=Cc1c[nH]c2ccccc12)c1ccc2ccccc2n1	/	6	/	-4	6	22
CC[C@@H](C)[C@@H]1CN([C@@H](C)CN2CCC[C@H]2CN2C(N)=NC[C@H]2CC(C)C)C(=N)N1CCc1ccc(Cl)c(Cl)c1	/	/	99	/	27	10
CCn1c(/C=C/c2ccc(O)cc2)nc2ccccc2c1=O	-1	-4	5	7	1	-3
Nc1ccc(O)c([N+](=O)[O-])c1	/	16	-3	4	4	13
CN1CCN(NC(=O)Nc2cc(Cl)cc(Cl)c2)CC1	-1	97*	72	100*	10	4
CCCCCc1ccc(OCCC[n+]2ccccc2)c(CCCCC)c1	3	100*	96	99*	14	8
Fc1ccc(C=NNc2nc(-c3cccnc3)nc3ccccc23)cc1	/	-13	/	0	/	/
Cc1ccc(NC(=S)NC(=O)C2CCCCC2)c(Br)c1	/	87*	9	-1	-1	18
O=C(N/N=C/C=C/c1ccccc1)c1cccc(Br)c1	1	/	99	/	53*	11
COc1cccc(-c2cc(C(F)(F)F)nc(N3CCC(C)CC3)n2)c1	3	94*	6	-2	0	-10
O=C(Nc1ccccc1)C(Cl)C(=O)c1ccccc1 (configuration not stated)	-3	92*	2	64	1	-11
O=C(Nc1nccs1)C1CC=CC2CCN(Cc3ccccc3)C(=O)C21 (configuration not stated)	/	10	/	8	/	/
O=C1N=c2ccccc2=C1c1[nH]c(=S)[nH]c1O	0	7	5	7	-4	8
O=[N+]([O-])c1cc(Cl)c(O)c2ncccc12	9	98*	/	99*	-3	13
C#CCOc1ccc(/C=C2/C(=O)N(c3ccc(S(N)(=O)=O)cc3)N=C2C)cc1OC	/	/	/	/	6	29
COc1cc(OC)c(NC2=CC(=O)C(=O)c3ccccc32)cc1Cl	8	/	0	/	3	16
CC(C)(C)c1cc(C(=O)NN=Cc2ccc([N+](=O)[O-])s2)n[nH]1	/	101*	/	101*	/	/
COc1cc2c(cc1OC)C1C(=O)c3ccc4c(c3OC1CO2)CC(C(C)(C)O)O4 (configuration not stated)	/	-1	/	5	/	/
CCOC(=O)c1ccc(-n2[nH]c(-c3ccccc3)cc2=O)cc1	7	7	-1	53	-7	10
CCCCc1nc(NCCO)c(C#N)c2c1CCCC2	-6	11	7	13	1	-13

High-throughput results (PubChem BioAssay)
